Screening results (PubChem)
Shown are actives, neighbours in structure and some others; about 19% of the full set was active somewhere.
HT1080 IDH1KD tx: toxicity to HT-1080 IDH1 knockdown cells (counter line) | Potency, µM (highest dose often 46.1 µM), inactives show top-dose activity, negative = toxicity, most hits filed as cytotoxic | 360,000 compounds, 2% hits | HT-1080 IDH1 knockdown viability, ATP luminescence, 48 h;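 also: potency is read from the fitted curve at half-maximal effect; 0% = DMSO wells and -100% = cell-free medium wells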
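Assay cells: HT-1080 with IDH1 knockdown, 750 per well, RPMI/5% FBS. Exposure: 48 h at 37 °C following 2 h pre-incubation. Read: CellTiter-Glo luminescence; fitted concentration-response, curve class assigned.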
ELG1 repair inh: ELG1-dependent DNA repair inhibition; HEK293T ELG1-luciferase reporter, luminescence, 16 h; DNA damage induced by 5-fluorouridine; Potency, µM (series often up to 46.1 µM), for inactives: at the highest dose activity change, negative = inhibition, actives largely listed as inhibitors; 330,000 compounds, 2.3% hits; also: potency is read from the fitted curve at half-maximal effect; nearly all actives have a fitted effect of over 55% in size
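Reporter activity after DNA damage by 5-fluorouridine is monitored. Compound-treated cells incubate 16 hr at 37 °C, then ONE-Glo is added for 30 min before luminescence reading.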
HT1080-NT tox: kills 2HG-producing HT-1080-NT fibrosarcoma cells. AID 686970. 360,000 compounds, 1.6% hits. Potency, µM (top dose mostly 46.1 µM), for the others: at the top dose activity, negative = less viability, actives largely listed as cytotoxic. HT-1080-NT fibrosarcoma viability, CellTiter-Glo ATP luminescence, 48 h;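 also: NT is the 2HG producing partner of a matched IDH1 knockdown line; potency is read from the fitted curve at half-maximal effect; 0% = DMSO-treated cells and -100% = media-only wells without cells; nearly all actives have a fitted effect of over 55% in size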
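Read-out is CellTiter-Glo luminescence after 10 minutes at room temperature, following 48 hours' compound treatment of HT-1080-NT cells (750 cells/well, RPMI, 5% FBS, 37 degrees C).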
TDP1 cell noCPT: qHTS for Inhibitors of human tyrosyl-DNA phosphodiesterase 1 (TDP1): qHTS in cells in absence of CPT | DT40 Tdp1-/- hTDP1 cells, no CPT, ATP luminescence, 48 h | Potency, µM (highest dose often 46.2 µM), without a hit: at the highest dose activity change, negative = growth inhibition, most hits filed as inhibitors | 420,000 compounds, 15% hits; also: potency is read from the fitted curve at half-maximal effect; nearly all actives have a fitted effect of over 55% in size
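Cells were dispensed at 400 per well, compounds added by pin tool, plates incubated ≥48 hr at 37 °C, then CellTiter-Glo added for 30 min at room temperature before luminescence reading. Line: DT40 Tdp1-/- complemented with hTDP1; camptothecin omitted.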
IL1B secr inh: inflammasome signaling inhibition, IL-1 beta readout; THP-1 LPS/ATP IL-1B secretion, AlphaLISA, 16 h; active compounds read low; activity change, % at 57.5 µM; 360,000 compounds, 4.7% hits; AID 743279; in the data active = activity change below about -50%; inconclusive = mostly about -30% to -49%
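Secreted IL-1B measured by AlphaLISA bead assay after 16 h compound exposure of THP-1 cells; compounds (final up to 57.5 uM) added 1 h before LPS (250 ng/mL) and ATP (1.25 mM) stimulation; lower signal means less secretion.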
DT40 TDP1 CPT: DT40-hTDP1 cell growth loss with CPT; chicken DT40 Tdp1-/-;hTDP1 cells + 20 nM CPT, ATP luminescence, 48 h; Potency, µM (highest dose often 46.2 µM), for inactives: at the highest dose activity change, negative = growth inhibition, usual class: inhibitors; 420,000 compounds, 12% hits; AID 686979; also: potency is read from the fitted curve at half-maximal effect; nearly all actives have a fitted effect of over 55% in size
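Chicken DT40 Tdp1-/- cells stably complemented with human TDP1 were seeded at 400 cells/well in medium containing 20 nM camptothecin, exposed to pin-transferred compounds, and grown at 37 °C for at least 48 hr. Viability was read as ATP luminescence.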
* = called active by the depositor; ? = inconclusive; . = not tested or not shown; [ ] = remark or other dose. Unless noted, calls follow the shape of the dose curve; as a rule, active = well fitted curve in the direction sought with a large enough effect; inconclusive = small, poorly fitted or top-dose-only effect, or another doubt; inactive = no such curve, though single readings can be large; an effect the other way counts as inactive or inconclusive. Unless noted, % is scaled to controls: 0 for no effect and ±100 for the full control effect.

SMILES	HT1080 IDH1KD tx	ELG1 repair inh	HT1080-NT tox	TDP1 cell noCPT	IL1B secr inh	DT40 TDP1 CPT
Cc1nc(-c2ccccc2)sc1-c1ccc(SCC(=O)Nc2ccc(F)cc2F)nn1	.	.	.	?	.	-27.7%
Cc1ccc(-c2cc(C(=O)N/N=C/c3c(C)nn(C)c3C)c3ccccc3n2)c(C)c1	-15.6%	-5.2%	-10.0%	?	-20.6	?
CCCc1cc(=O)[nH]c(SCC(=O)Nc2sc3c(c2C(N)=O)CCCC3)n1	3.4%	-10.6%	12.4%	-24.7%	17.8	-26.1%
Cc1ccc(OCCC(=O)Nc2ccc3c(c2)OCCCO3)cc1	14.1%	?	0.4%	-24.1%	1.0	-23.2%
Cc1ccc(Cc2c(-c3ccc(C#N)cc3)nc3ccc(Br)cn23)cc1	-5.4%	.	-13.6%	?	-8.9	20.6µM*
COc1cc(Cl)c(C)cc1NC(=O)c1ccc(CN2C(=O)CCn3nc(C)cc32)cc1	.	.	.	-20.9%	.	-13.7%
Cc1ccc(F)cc1C(=O)N1CCCCC1c1cc(C(=O)Nc2cccc(C#N)c2)no1 (configuration not stated)	0.0%	.	1.3%	20.6µM*	1.9	29.1µM*
O=c1[nH]c2cc3c(cc2cc1CN(CCc1ccccc1)Cc1nnnn1C1CCCC1)OCCO3	.	-9.3%	.	.	.	.
CCc1cc2c(=O)c(-c3nc(C)cs3)coc2cc1OC(C)C(=O)NCCO (configuration not stated)	15.1%	?	17.8%	?	-10.8	?
CCCC(=O)Nc1cccc(OCc2cc(=O)n3cccc(C)c3n2)c1	.	.	.	-26.5%	.	-22.9%
CCc1ccc(NC(=O)CN2C(=O)C(c3ccc(F)cc3)=NC2(C)C)cc1	.	.	.	-14.8%	.	5.0%
COc1ccc(CN(Cc2ccco2)c2cnc(S(C)(=O)=O)nc2C(=O)Nc2ccc(C)c(Cl)c2)cc1	.	.	.	-22.1%	.	?
Cc1ccccc1-c1cccc([C@@H]2C[C@H]3C(CN2)CON3C)c1 (some centres not stated)	0.3%	.	2.3%	-29.6%	15.0	?
COc1ccc(CCN(C(=O)C(F)(F)F)C(C(=O)NC2CCCC2)c2cccs2)cc1 (configuration not stated)	?	-6.9%	8.91µM*	6.51µM*	-12.9	6.51µM*
OC[C@@H]1CN(Cc2ccc3c(c2)OCO3)C[C@H](n2cnc3c(NCc4ccc(F)cc4)ncnc32)O1	-15.4%	.	2.0%	?	-1.8	?
CCn1nc(C)cc1C(=O)N1CCCC(C(=O)c2ccccc2SC)C1 (configuration not stated)	-1.3%	-4.0%	-20.3%	18.4µM*	0.9	16.4µM*
COCCCNC(=O)C1CCCN(c2ncnc3onc(C)c23)C1 (configuration not stated)	.	.	.	?	.	18.4µM*
Cc1nnsc1S(=O)c1ccc(Cl)c(Cl)c1 (configuration not stated)	?	-15.1%	?	14.6µM*	-62.0*	10.3µM*
COc1ccc(OC)c(N(CCN2C(=O)c3ccccc3C2=O)C(=O)C2CCC(=O)C2C)c1 (configuration not stated)	-0.6%	.	4.6%	5.6%	4.2	-2.2%
Cc1cccc(CSc2nc(=O)c3c(n2C)NC(=O)CC3c2cc(F)cc(F)c2)c1 (configuration not stated)	.	.	.	6.51µM*	.	9.2µM*
COC(=O)c1ccccc1NC(=O)CN(c1ccc(C)cc1)S(C)(=O)=O	3.6%	-4.1%	3.8%	4.0%	14.9	-18.0%
CCc1ccc(OCC2NCCc3cc(OC)c(OC)cc32)cc1 (configuration not stated)	-9.3%	-2.7%	-14.4%	18.4µM*	-14.7	?
COCCNc1nc(-c2ccccc2F)c2sc(-c3ccccc3)cc2n1	?	.	?	?	?	18.4µM*
CCOC(=O)C1CCN(C(=O)c2ccc3nc(-c4ccc(OC)cc4)c(-c4ccc(OC)cc4)nc3c2)CC1	-21.7%	?	-19.0%	?	5.4	?
Cc1ccc(C)c(CC(=O)N2CCCCC2c2cc(C(=O)Nc3cccc(C#N)c3)no2)c1 (configuration not stated)	?	.	?	23.1µM*	20.4	23.1µM*
SMILES	HT1080 IDH1KD tx	ELG1 repair inh	HT1080-NT tox	TDP1 cell noCPT	IL1B secr inh	DT40 TDP1 CPT
C=CCS/C(=N\n1cnc2ccccc2c1=O)N1CCCCC1	-3.2%	?	4.2%	18.4µM*	17.6	25.9µM*
Cc1ccc(NC(=O)Cn2cc(S(=O)(=O)N3CCC(C)CC3)c3ccccc3c2=O)c(Br)c1	.	.	.	-22.8%	.	-22.3%
Cc1ccc(NC(=O)c2cc(-c3cc(F)ccc3OCC3CCCO3)n[nH]2)cc1NS(C)(=O)=O (configuration not stated)	?	.	?	14.6µM*	-4.3	14.6µM*
Cc1[nH]n(-c2ccc([N+](=O)[O-])cc2)c(=O)c1C=NCCc1c[nH]c2ccccc12	?	-22.5%	?	?	8.4	11.6µM*
CCOC(=O)c1cccc2c1-c1ccccc1/C2=N/O	?	?	?	-17.6%	-54.0*	-15.8%
Cc1cccc(Sc2ccc([N+](=O)[O-])cc2[N+](=O)[O-])n1	18.4µM*	6.9%	?	3.26µM*	-171.3*	3.26µM*
CCN(CC)c1ccc2nc3ccccc3[n+](CC)c2c1	23.1µM*	3.66µM*	25.9µM*	1.84µM*	-100.6*	5.17µM*
Cc1oc(-c2cccs2)nc1CNC[C@H]1O[C@@H](n2cnc3c(N)ncnc32)[C@H](O)[C@@H]1O	9.0%	-0.2%	15.0%	-19.2%	7.6	-18.9%
Cc1cc(C(=O)N2CCN(c3cccc(Cl)c3)CC2)c2c(C)nn(-c3ccccc3Cl)c2n1	.	.	.	29.1µM*	.	?
FC(F)(F)c1ccc(Sc2n[nH]c(C(F)(F)F)n2)nc1	-4.5%	0.0%	-10.3%	29.1µM*	16.8	?
COc1ccc(CC(=O)NNC(=O)c2cc(C)oc2C)cc1OC	1.9%	4.8%	-0.6%	3.1%	1.3	-6.6%
Cc1ccc(-n2nc3c(=O)n(CCCC(=O)NCc4ccccc4F)nc(C)c3c2C)cc1	-2.9%	-6.0%	-1.2%	?	?	?
C=CCNc1nc(-c2cccc(OC)c2O)nc2ccccc12	-20.6%	?	-8.5%	?	-12.4	?
O=C(NCCN1CCCC1)c1ccc(Br)cc1	10.6%	-19.3%	19.8%	-12.2%	-1.6	1.9%
